# How the values were obtained:
# Assay in all cases: DAPPL (digital affinity profiling via proximity ligation, sequencing); 10 mM Tris-HCl pH 7.5, 50 mM NaCl, 1 mM DTT, 4% glycerol, room temperature, 30 min; GST-TFs on glutathione beads, 16-mer random dsDNA library, 0.1% formaldehyde crosslink after washing; high values mean tight binding
# FLI1 = molecular target: T1, FLI1 (Homo sapiens, UniProt Q01543 1-452); details: protein: recombinant; tags: N-terminal GST; dsDNA, one strand shown
# T1 sequence: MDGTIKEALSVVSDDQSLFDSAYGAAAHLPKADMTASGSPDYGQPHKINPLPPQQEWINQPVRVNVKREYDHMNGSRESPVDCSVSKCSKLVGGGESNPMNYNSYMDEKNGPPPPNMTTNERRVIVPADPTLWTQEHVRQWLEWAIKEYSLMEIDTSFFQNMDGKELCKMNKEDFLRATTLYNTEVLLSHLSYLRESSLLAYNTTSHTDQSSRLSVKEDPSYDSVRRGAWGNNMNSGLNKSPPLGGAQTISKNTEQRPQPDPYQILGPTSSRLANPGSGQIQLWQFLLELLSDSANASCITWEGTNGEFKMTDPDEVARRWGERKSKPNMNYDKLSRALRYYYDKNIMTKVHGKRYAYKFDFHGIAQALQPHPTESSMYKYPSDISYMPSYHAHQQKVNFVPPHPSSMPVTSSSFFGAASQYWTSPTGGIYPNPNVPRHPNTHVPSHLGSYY
# In short: (§1)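 GST fusions of human transcription factors were expressed in yeast and captured with glutathione beads. Once given DNA barcodes and pooled alongside a tag-only sample, they were incubated for 30 min at room temperature with 200 nmole of a random double-stranded 16-mer DNA library in Tris/NaCl/DTT/glycerol buffer, then washed, crosslinked (0.1% formaldehyde), proximity-ligated, PCR-amplified and sequenced on an Illumina NextSeq500. The binding signal of each hexamer is its read frequency for a factor divided by its frequency for the tag-only sample.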
# ELK1 = molecular target: T2, ELK1 (Homo sapiens, UniProt P19419 1-428); details: protein: recombinant; tags: N-terminal GST; dsDNA, one strand shown
# T2 sequence: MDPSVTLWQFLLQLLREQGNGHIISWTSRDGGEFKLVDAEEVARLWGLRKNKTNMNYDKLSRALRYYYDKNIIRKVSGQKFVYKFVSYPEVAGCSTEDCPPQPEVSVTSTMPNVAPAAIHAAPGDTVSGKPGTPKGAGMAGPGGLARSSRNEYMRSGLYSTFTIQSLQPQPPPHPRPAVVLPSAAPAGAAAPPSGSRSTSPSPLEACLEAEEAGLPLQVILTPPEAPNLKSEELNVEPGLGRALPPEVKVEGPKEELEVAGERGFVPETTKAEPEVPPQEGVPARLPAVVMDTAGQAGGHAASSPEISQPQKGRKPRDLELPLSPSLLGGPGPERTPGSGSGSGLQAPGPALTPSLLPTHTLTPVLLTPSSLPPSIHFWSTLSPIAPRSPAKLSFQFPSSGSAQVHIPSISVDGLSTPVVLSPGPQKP
# In short: as §1
# GABPA = molecular target: T3, GABPA (Homo sapiens, UniProt Q06546 1-454); details: protein: recombinant; tags: N-terminal GST; dsDNA, one strand shown
# T3 sequence: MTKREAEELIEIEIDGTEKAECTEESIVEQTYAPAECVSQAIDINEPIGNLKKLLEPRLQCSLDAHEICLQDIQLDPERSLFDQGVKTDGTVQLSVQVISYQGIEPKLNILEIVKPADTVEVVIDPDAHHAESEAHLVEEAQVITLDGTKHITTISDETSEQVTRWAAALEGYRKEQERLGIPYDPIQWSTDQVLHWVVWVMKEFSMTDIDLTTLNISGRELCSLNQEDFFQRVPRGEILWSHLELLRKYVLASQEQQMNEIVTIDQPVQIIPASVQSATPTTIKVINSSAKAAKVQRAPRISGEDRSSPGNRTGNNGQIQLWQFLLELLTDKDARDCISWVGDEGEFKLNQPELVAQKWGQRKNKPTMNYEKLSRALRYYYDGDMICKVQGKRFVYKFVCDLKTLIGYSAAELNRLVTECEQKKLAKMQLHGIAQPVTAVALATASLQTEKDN
# In short: as §1
# ERG = molecular target: T4, ERG (Homo sapiens, UniProt P11308 1-479); details: protein: recombinant; tags: N-terminal GST; dsDNA, one strand shown
# T4 sequence: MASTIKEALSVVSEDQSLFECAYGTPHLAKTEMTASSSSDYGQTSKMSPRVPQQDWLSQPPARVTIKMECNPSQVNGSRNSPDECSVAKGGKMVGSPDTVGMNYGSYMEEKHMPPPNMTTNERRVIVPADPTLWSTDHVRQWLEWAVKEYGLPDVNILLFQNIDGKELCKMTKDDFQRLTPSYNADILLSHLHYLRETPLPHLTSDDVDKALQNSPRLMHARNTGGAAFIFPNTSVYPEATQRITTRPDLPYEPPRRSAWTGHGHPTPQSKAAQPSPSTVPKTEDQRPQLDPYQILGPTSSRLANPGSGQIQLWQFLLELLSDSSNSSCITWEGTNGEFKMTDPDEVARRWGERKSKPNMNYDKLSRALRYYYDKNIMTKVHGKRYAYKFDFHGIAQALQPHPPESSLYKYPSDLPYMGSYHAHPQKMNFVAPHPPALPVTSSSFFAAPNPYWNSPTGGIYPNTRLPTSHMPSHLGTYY
# In short: as §1
# ELF1 = ELF1 (Homo sapiens, UniProt P32519 1-619); details: protein: recombinant; tags: N-terminal GST; dsDNA, one strand shown
# In short: as §1
# EHF = molecular target: T5, EHF (Homo sapiens, UniProt Q9NZC4 1-300); details: protein: recombinant; tags: N-terminal GST; dsDNA, one strand shown
# T5 sequence: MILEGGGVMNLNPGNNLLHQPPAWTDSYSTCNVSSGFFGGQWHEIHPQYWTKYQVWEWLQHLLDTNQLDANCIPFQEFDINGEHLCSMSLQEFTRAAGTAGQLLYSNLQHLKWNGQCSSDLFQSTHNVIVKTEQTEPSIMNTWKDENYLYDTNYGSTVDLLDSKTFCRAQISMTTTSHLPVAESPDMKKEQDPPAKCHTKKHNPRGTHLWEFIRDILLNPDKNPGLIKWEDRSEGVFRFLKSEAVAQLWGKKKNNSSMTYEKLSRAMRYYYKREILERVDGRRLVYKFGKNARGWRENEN
# In short: as §1
# SPI1 = SPI1 (Homo sapiens, UniProt P17947 1-270); details: protein: recombinant; tags: N-terminal GST; dsDNA, one strand shown
# In short: as §1
# SPIB = SPIB (Homo sapiens, UniProt Q01892 1-262); details: protein: recombinant; tags: N-terminal GST; dsDNA, one strand shown
# In short: as §1
# ELK3 = molecular target: T6, ELK3 (Homo sapiens, UniProt P41970 1-407); details: protein: recombinant; tags: N-terminal GST; dsDNA, one strand shown
# T6 sequence: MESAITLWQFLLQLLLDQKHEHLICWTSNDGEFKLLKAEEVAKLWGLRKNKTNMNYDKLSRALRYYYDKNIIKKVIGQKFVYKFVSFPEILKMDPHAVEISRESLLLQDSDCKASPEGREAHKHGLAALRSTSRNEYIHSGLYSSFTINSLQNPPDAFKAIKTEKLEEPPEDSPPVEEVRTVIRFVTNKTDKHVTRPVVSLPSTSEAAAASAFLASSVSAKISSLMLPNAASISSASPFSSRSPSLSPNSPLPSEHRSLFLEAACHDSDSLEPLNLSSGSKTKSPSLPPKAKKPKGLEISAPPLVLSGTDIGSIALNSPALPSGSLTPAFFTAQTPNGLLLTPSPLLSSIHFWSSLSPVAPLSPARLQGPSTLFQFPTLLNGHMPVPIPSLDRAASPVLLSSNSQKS
# In short: as §1
# FEV = molecular target: T7, FEV (Homo sapiens, UniProt Q99581 1-238); details: protein: recombinant; tags: N-terminal GST; dsDNA, one strand shown
# T7 sequence: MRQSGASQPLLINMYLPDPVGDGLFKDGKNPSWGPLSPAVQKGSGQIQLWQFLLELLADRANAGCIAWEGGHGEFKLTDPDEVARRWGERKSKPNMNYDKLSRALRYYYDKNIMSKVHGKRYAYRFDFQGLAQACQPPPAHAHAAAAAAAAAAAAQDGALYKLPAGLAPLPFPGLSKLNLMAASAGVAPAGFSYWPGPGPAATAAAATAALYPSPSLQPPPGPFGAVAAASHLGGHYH
# In short: as §1
# ETV5 = ETV5 (Homo sapiens, UniProt P41161 1-510); details: protein: recombinant; tags: N-terminal GST; dsDNA, one strand shown
# In short: as §1
# HSF1 = HSF1 (Homo sapiens, UniProt Q00613 1-529); details: protein: recombinant; tags: N-terminal GST; chain copies: 3; dsDNA, one strand shown
# In short: as §1
# SPIC = molecular target: T8, SPIC (Homo sapiens, UniProt Q8N5J4 1-248); details: protein: recombinant; tags: N-terminal GST; dsDNA, one strand shown
# T8 sequence: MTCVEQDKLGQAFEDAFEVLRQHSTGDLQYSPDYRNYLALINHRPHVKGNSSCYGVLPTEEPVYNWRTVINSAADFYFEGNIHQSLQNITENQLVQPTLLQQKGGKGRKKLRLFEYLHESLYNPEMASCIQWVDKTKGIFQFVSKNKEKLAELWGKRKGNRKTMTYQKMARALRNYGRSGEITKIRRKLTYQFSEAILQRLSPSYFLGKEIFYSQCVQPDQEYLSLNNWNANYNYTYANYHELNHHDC
# In short: as §1
# ELF4 = ELF4 (Homo sapiens, UniProt Q99607 1-663); details: protein: recombinant; tags: N-terminal GST; dsDNA, one strand shown
# In short: as §1
# ELK4 = molecular target: T9, ELK4 (Homo sapiens, UniProt P28324-2 1-405); details: protein: recombinant; tags: N-terminal GST; dsDNA, one strand shown
# T9 sequence: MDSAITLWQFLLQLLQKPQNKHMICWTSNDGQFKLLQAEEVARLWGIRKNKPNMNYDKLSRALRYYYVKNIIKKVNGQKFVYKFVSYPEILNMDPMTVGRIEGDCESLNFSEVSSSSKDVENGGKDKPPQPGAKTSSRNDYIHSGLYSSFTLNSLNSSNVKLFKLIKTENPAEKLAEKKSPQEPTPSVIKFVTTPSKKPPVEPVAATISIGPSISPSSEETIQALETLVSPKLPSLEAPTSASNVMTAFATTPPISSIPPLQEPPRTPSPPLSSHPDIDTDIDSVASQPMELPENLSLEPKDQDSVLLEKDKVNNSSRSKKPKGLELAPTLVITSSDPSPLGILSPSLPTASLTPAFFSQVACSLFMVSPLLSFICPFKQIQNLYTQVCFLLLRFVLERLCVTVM
# In short: as §1
# ETV2 = molecular target: T10, ETV2 (Homo sapiens, UniProt O00321 1-342); details: protein: recombinant; tags: N-terminal GST; dsDNA, one strand shown
# T10 sequence: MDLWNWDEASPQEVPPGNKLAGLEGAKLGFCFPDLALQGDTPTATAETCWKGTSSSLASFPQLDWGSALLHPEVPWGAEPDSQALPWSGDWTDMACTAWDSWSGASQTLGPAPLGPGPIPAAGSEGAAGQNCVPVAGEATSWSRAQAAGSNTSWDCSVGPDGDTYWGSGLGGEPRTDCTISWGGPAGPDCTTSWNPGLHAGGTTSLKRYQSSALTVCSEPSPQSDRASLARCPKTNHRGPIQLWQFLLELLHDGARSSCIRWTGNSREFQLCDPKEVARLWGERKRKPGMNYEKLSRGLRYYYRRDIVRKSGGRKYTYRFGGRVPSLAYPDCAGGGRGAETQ
# In short: as §1
# ELF3 = molecular target: T11, ELF3 (Homo sapiens, UniProt P78545 1-371); details: protein: recombinant; tags: N-terminal GST; dsDNA, one strand shown
# T11 sequence: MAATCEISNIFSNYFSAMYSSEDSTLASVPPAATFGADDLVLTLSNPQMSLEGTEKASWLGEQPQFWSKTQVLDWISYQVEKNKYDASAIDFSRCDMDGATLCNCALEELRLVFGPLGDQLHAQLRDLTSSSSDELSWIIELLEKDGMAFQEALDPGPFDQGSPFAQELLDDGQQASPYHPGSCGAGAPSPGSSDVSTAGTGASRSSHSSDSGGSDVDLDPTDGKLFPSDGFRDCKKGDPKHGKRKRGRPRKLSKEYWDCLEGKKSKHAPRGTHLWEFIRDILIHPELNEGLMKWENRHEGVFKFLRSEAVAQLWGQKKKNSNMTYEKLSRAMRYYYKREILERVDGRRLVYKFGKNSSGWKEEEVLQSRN
# In short: as §1
# CRX = CRX (Homo sapiens, UniProt O43186 1-299); details: protein: recombinant; tags: N-terminal GST; dsDNA, one strand shown
# In short: as §1
# ETV1 = ETV1 (Homo sapiens, UniProt P50549 1-477); details: protein: recombinant; tags: N-terminal GST; dsDNA, one strand shown
# In short: as §1
# Chain of ETV1 (P50549 whole entry): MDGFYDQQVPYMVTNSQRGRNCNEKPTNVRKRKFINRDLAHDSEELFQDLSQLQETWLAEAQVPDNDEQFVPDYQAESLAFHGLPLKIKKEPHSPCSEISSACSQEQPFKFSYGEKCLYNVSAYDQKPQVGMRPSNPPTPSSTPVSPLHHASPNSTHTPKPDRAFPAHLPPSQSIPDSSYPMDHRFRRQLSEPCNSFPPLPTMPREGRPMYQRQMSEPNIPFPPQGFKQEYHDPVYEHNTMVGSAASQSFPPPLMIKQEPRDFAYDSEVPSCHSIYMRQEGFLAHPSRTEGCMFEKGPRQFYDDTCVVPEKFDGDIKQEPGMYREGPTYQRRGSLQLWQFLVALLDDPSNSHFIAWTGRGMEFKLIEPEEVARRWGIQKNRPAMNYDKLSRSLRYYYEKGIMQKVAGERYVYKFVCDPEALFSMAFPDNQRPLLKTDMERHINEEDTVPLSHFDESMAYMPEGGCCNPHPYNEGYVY
# Chain of ELF4 (Q99607 whole entry): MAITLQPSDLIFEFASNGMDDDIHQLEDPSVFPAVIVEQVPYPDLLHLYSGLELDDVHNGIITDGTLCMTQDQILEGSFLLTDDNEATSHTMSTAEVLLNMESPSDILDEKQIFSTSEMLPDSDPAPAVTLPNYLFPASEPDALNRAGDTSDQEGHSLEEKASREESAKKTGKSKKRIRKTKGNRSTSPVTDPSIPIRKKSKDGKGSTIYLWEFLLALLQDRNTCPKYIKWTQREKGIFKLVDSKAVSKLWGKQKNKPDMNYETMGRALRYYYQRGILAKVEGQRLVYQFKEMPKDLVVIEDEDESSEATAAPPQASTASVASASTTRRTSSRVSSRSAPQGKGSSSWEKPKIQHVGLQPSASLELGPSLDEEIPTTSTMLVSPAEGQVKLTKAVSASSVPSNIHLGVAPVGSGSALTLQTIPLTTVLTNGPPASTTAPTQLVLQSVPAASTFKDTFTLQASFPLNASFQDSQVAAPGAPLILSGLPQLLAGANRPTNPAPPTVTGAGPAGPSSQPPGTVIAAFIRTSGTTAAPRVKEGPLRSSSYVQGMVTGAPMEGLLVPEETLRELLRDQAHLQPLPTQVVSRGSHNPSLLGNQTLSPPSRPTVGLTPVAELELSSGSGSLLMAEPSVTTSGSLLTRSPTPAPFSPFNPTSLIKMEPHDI
# Chain of ETV5 (P41161 whole entry): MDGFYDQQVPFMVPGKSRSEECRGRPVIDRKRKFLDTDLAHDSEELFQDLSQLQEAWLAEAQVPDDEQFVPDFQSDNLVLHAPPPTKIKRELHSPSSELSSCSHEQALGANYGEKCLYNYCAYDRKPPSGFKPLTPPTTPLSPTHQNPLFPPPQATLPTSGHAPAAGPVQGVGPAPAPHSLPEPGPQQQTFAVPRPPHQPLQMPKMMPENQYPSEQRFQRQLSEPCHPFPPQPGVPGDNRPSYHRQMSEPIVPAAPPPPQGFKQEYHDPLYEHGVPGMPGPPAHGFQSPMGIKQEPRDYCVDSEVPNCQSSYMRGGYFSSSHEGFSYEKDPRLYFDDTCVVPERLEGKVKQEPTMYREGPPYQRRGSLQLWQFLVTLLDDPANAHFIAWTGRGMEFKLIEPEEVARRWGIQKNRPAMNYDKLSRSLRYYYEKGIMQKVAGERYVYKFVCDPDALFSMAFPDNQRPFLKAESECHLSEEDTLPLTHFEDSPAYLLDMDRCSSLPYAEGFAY
# Chain of CRX (O43186 whole entry): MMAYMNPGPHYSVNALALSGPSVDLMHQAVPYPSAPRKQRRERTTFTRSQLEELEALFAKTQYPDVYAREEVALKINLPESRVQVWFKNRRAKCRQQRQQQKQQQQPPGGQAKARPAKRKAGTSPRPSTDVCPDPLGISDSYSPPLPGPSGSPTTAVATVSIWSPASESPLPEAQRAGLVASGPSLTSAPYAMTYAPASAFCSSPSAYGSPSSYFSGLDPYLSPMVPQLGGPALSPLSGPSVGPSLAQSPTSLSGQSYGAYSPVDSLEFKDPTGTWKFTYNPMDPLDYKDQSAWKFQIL
# Chain of SPIB (Q01892 whole entry): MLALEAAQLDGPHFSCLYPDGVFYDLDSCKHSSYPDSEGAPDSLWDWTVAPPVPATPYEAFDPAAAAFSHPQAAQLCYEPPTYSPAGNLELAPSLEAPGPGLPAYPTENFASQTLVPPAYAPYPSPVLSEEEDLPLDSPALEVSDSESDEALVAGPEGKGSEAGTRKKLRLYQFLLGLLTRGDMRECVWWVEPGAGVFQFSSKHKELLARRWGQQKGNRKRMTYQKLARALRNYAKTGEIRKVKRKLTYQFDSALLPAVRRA
# Chain of ELF1 (P32519 whole entry): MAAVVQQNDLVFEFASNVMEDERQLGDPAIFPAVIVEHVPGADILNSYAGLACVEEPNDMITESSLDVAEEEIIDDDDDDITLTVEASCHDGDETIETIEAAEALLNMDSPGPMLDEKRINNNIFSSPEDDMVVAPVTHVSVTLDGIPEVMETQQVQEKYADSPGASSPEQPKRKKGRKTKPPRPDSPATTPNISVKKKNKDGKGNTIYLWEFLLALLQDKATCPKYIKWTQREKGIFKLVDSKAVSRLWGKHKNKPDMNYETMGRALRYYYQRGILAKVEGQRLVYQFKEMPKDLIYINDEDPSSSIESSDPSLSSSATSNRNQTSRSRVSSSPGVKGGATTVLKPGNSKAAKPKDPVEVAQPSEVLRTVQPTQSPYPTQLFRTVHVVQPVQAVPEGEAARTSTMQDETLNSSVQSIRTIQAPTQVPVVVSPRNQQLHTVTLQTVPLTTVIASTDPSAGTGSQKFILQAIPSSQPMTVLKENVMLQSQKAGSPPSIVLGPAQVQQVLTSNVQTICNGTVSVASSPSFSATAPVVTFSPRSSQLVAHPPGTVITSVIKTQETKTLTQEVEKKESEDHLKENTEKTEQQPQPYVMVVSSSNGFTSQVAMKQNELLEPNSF
# Chain of HSF1 (Q00613 whole entry): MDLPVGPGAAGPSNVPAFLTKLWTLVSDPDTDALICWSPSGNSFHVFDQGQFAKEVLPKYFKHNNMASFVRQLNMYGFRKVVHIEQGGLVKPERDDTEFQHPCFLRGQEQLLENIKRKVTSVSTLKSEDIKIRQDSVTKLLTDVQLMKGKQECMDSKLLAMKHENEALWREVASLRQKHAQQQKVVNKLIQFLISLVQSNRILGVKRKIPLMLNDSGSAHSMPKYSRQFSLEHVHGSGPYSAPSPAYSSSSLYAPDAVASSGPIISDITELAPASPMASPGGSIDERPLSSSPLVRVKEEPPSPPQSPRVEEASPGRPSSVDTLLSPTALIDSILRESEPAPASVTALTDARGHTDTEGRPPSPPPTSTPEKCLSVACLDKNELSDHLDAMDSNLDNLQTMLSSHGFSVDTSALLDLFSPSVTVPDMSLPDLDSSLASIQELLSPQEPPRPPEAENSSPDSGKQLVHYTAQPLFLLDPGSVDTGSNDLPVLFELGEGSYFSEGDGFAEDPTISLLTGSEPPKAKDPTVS
sequence,measurement,setting,value
AATTAT,binding signal,FLI1,"1.24 fold enrichment (6-mer frequency, TF over GST control)"
same,binding signal,ELK1,"1.25 fold enrichment (6-mer frequency, TF over GST control)"
same,binding signal,GABPA,"1.2 fold enrichment (6-mer frequency, TF over GST control)"
same,binding signal,ERG,"1.26 fold enrichment (6-mer frequency, TF over GST control)"
same,binding signal,ELF1,"1.22 fold enrichment (6-mer frequency, TF over GST control)"
same,binding signal,EHF,"1.23 fold enrichment (6-mer frequency, TF over GST control)"
same,binding signal,SPI1,"1.18 fold enrichment (6-mer frequency, TF over GST control)"
same,binding signal,SPIB,"1.23 fold enrichment (6-mer frequency, TF over GST control)"
same,binding signal,ELK3,"1.25 fold enrichment (6-mer frequency, TF over GST control)"
same,binding signal,FEV,"1.25 fold enrichment (6-mer frequency, TF over GST control)"
same,binding signal,ETV5,"1.29 fold enrichment (6-mer frequency, TF over GST control)"
same,binding signal,HSF1,"1.55 fold enrichment (6-mer frequency, TF over GST control)"
same,binding signal,SPIC,"1.33 fold enrichment (6-mer frequency, TF over GST control)"
same,binding signal,ELF4,"1.16 fold enrichment (6-mer frequency, TF over GST control)"
same,binding signal,ELK4,"1.12 fold enrichment (6-mer frequency, TF over GST control)"
same,binding signal,ETV2,"1.28 fold enrichment (6-mer frequency, TF over GST control)"
same,binding signal,ELF3,"1.27 fold enrichment (6-mer frequency, TF over GST control)"
same,binding signal,CRX,"2.05 fold enrichment (6-mer frequency, TF over GST control)"
same,binding signal,ETV1,"1.26 fold enrichment (6-mer frequency, TF over GST control)"
